Screening data deposited in PubChem BioAssay by National Center for Advancing Translational Sciences (NCATS).
Compounds with a hit are over-represented: about 0.97% of the library has one in this group of screens.
PI4K2A block: blocks human PI4K2A kinase activity. purified PI4K2A, ADP-Glo luminescence, 1 h; active compounds read low. activity change, negative = inhibition, % at 76.9 µM. hit rate 0.13% among 420,000; in the data active means activity change below about -50%; inconclusive means mostly about -30% to -49%;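 further: -100% = wells without enzyme as full effect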
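PI4K2A activity was measured by ADP-Glo luminescence: enzyme (4 ug/mL stock) and phosphatidylinositol (1.2 mM stock) in Tris pH 7.5/MgCl2/EGTA/Triton X-100 buffer were reacted with ATP (300 microM stock) for one hour at ambient temperature.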
CCT modulator: changes cytosolic chaperonin activity; activity change, % (no concentration beside the values), hits read low; hit rate 0.3% among 360,000; purified chaperonin ATPase assay, HTRF ADP detection, 30 min; in the data active means activity change below about -30%
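We incubate TRiC, 40 or 20 nM final, with library compounds at 76 uM and 10 uM ATP for 30 min at 37 °C. ADP formed is detected with Transcreener HTRF reagents after 30 min at room temperature.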
Eya2 phos inh: inhibitors of human Eya2 phosphatase activity. O00167. recombinant Eya2, OMFP fluorescence dephosphorylation (OMFP is methylfluorescein phosphate). Potency, µM (highest dose often 76.9 µM), for inactives: at the highest dose activity, negative = inhibition, hits mostly inhibitors. hit rate 0.006% among 330,000. AID 488837; active means well fitted inhibition curve with a large enough effect; inconclusive means small, poorly fitted or top-dose-only effect, or effect the other way; further: potency means the concentration at half of the fitted maximal effect
Target sequence (O00167 whole entry, looked up): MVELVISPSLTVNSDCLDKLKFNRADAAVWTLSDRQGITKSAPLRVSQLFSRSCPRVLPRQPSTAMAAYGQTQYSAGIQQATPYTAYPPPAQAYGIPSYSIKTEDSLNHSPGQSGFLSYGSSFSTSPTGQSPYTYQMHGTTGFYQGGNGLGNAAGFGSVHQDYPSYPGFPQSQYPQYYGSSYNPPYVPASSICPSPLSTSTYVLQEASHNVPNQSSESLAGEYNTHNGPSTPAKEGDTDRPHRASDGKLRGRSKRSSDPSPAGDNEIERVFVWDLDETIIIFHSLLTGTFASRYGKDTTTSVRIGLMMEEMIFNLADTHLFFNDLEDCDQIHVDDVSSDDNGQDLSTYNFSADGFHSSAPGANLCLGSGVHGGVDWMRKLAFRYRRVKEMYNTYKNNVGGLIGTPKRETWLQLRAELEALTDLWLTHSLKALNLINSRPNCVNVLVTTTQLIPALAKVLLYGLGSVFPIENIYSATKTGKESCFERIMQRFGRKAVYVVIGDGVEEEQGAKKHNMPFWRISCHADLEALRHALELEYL
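Eya2 (0.2 uM) preincubated 10 min at ambient with compound, then OMFP substrate added at 50 uM; 10 min reaction in 50 mM HEPES pH 7.5, 50 mM NaCl, 5 uM MgCl2, 0.05% BSA, 1 mM DTT. Fluorescence read at Ex 485/Em 525 nm.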
Six1-Eya2 inh: Six1/Eya2 interaction inhibition; AlphaScreen GST-Six1/His-Eya2 binding, biochemical; active compounds read low; activity change, % (concentration not given with the values); hit rate 0.56% among 360,000
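Compounds are tested against tagged Six1 and Eya2 proteins bridged by glutathione donor and nickel acceptor beads; after a one-hour incubation at 37 °C without light, AlphaScreen emission is recorded.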
CtBP-E1A blk: CtBP/E1A binding inhibition; AlphaScreen GST-E1A/His-CtBP binding, 1536-well; active compounds read low; activity change, % (concentration not given with the values); hit rate 0.49% among 340,000
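Protein mix (5X: 125 nM each GST-E1A, His-CtBP) was incubated with pinned compound 2 h at 37 deg C in dark, in 50 mM Tris pH 8.0 buffer with 300 mM NaCl. Glutathione donor and nickel acceptor beads followed; AlphaScreen signal read after 1 h.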
Active calls of the source: *; ? = inconclusive; . = no result shown. Unless noted, no stated cut-off is given here; in the data, active means activity change below about -65%; inconclusive means mostly about -30% to -63%; inactive means weaker than that. Unless noted, on the % scale 0 is the no-effect control and ±100 the full control effect.

SMILES	PI4K2A block	CCT modulator	Eya2 phos inh	Six1-Eya2 inh	CtBP-E1A blk
N#CSCC(=O)O	0	.	.	.	.
O=[N+]([O-])c1cccc(/C=N/Nc2nc(NCc3ccccc3)nc(N3CCOCC3)n2)c1O	-5	1	-8%	-94*	-67*
O=C(CCn1nc(-c2ccccc2)c2ccccc2c1=O)Nc1cccnc1	-4	0	-3%	1	.
CCN(CC)CCNC(=O)c1cn(CC)c2ccc(S(=O)(=O)N3CCOCC3)cc2c1=O	3	-2	-7%	4	.
O=C(Oc1ccc(C(=S)N2CCC(O)CC2)cc1)c1ccc(Cl)cc1	2	-2	-5%	-90*	-84*
Cc1cc(C)c(S(=O)(=O)N2CCN(S(=O)(=O)N3CCCCCC3)CC2)c(C)c1	-4	0	1%	-22	0
CCOc1ccccc1NC(=O)C1=C(C)Nc2ncnn2C1c1ccccn1 (configuration not stated)	-1	.	.	.	.
Cn1c(/C=C/c2ccccc2)nc2ccccc21	-66*	2	0%	10	.
CCOc1ccc(-c2cccc(NS(=O)(=O)c3c(C)cc(C)cc3C)c2)nn1	-2	.	.	.	.
O=C(N/N=C/C(Br)=C\c1ccccc1)c1cccs1	-1	3	4%	-11	-81*
CC(NC(=O)Cc1ccc(-c2ccccc2)cc1)c1ccccc1 (configuration not stated)	-9	-43*	4%	4	7
S=c1[nH]nc(-c2ccc3ccccc3n2)n1-c1ccccc1	-3	-69*	8%	5	12
Cc1cc(C)n2c(Nc3c(C)cccc3C)c(-c3ccccn3)nc2n1	0	-2	.	-90*	?
CCN(CC)c1ccc(NC(=O)c2cc(Cl)ccc2OC)cc1	0	0	-25%	-66*	?
COCCCn1c(=O)cc(C)[nH]c1=S	-1	-39*	15%	2	.
Cc1ccc(CNS(=O)(=O)c2ccc3c(c2)NC(=O)CS3)cc1	2	-74*	-5%	-7	.
CCOc1ccc(/C=C(\C#N)C(=O)Nc2cccnc2)cc1	5	-63*	-5%	-2	3
Cc1cccc(/C=N/NC(=O)c2ccc3c(c2)OCCO3)c1O	.	.	-6%	.	.
COc1ccc(Br)cc1CNc1ccc(O)cc1	-50*	0	-17%	?	?
CC(C)(C)c1nnc(NS(=O)(=O)c2ccccc2)s1	-1	.	.	.	.
NC(Cc1ccc(F)cc1)c1csc(Nc2cc(Oc3ccccc3)ncn2)n1 (configuration not stated)	-8	0	.	-19	-26
COc1ccc(N2CCC(CNC(=S)Nc3cc(C)cc(C)c3)C2)cc1 (configuration not stated)	11	-1	11%	-66*	-70*
COc1ccc(-c2ccc3c(c2)S(=O)(=O)c2cccc(C(=O)N4CCN(C5CCCCC5)CC4)c2C3=O)cc1OC	0	-1	2%	-21	-1
COc1cc(C(=O)Nc2nnc(S(=O)(=O)N3CCCCCC3)s2)cc(OC)c1OC	5	-32*	13%	-10	0
COc1ccccc1C(=O)N=Nc1c(O)[nH]c2ccc([N+](=O)[O-])cc12	3	1	-13%	?	.
SMILES	PI4K2A block	CCT modulator	Eya2 phos inh	Six1-Eya2 inh	CtBP-E1A blk
O=C(Nc1ccc(F)cc1)Nc1ccc(N2CCOCC2)c2nonc12	-59*	-1	1%	-9	-17
Cc1ccc(C)c(NC(=O)Cn2c(=O)n(Cc3ccco3)c(=O)c3oc4ccccc4c32)c1	-3	.	.	.	.
CN(C)c1ccc(NC(=O)CSC2=Nc3ccccc3C3=NC(CCC(=O)NCc4cccs4)C(=O)N23)cc1 (configuration not stated)	2	.	.	.	.
Cc1ccc(-c2nc(C3CCCN(S(=O)(=O)c4ccc(C)c(C)c4)C3)no2)cc1 (configuration not stated)	2	.	.	.	.
COCCCNC(=O)CCC(=O)NNc1nc2ccccc2c2nc(-c3ccccc3)nn12	0	0	-22%	-23	3
NC(=S)N/N=C/c1cccc(O)c1O	-6	1	-1%	-80*	-93*
Cc1ccc(S(=O)(=O)N(CC(O)Cn2c3ccccc3c3ccccc32)c2cccc(C(N)=O)c2)cc1 (configuration not stated)	-6	.	.	.	.
Cc1ccc2[nH]c3c(=O)n(CC(=O)N4CCCC(C)C4)ncc3c2c1 (configuration not stated)	1	.	.	.	.
Cc1cccc(C)c1Nc1c(-c2ccsc2)nc2ccccn12	2	.	.	.	.
COC(=O)c1ccc(OC)c(Cn2c(=O)n(-c3cccc(Cl)c3)c(=O)c3c4c(sc32)CN(C(C)=O)CC4)c1	-2	.	.	.	.
Cc1ccc(NC(=O)CN2C(=O)N/C(=C/c3cc(C)n(-c4ccc(C(=O)O)cc4)c3C)C2=O)cc1	-2	0	-2%	-17	-7
NC(=S)NN=C1CCSCC1	-2	-34*	.	-13	-23
CCOC(=O)c1c(NC(=O)CSc2nnc(-c3ccco3)o2)sc(C(C)=O)c1C	-1	-60*	.	-9	-1
c1ccc(-c2cnc(-c3ccccn3)nn2)cc1	?	1	.	-91*	-86*
CCCn1nc(C(=O)Nc2nc(-c3ccccn3)cs2)c2ccccc2c1=O	3	0	8%	-77*	-86*
CCN(CC)c1ccc(N=Cc2ccc([N+](=O)[O-])o2)cc1	-29	-1	4%	?	-23
N#Cc1ccccc1Cn1c(=O)n(-c2cccc(C(F)(F)F)c2)c(=O)c2sccc21	-2	.	.	.	.
Cc1nn2c(-c3ccco3)nnc2c2ccccc12	3	0	.	-18	-20
COc1ccc(CCn2c(N)c(C#N)c3nc4ccccc4nc32)cc1OC	-7	-1	0%	-65*	-69*
O=C1Nc2ccccc2CCc2ccccc21	-2	-2	-2%	-2	-1
Cc1ccc(-c2nc3n(n2)C(c2ccccc2Cl)C=C(c2ccc(Cl)cc2)N3)cc1 (configuration not stated)	-8	.	.	.	.
CC(=O)NC(c1ccc(C)cc1)c1cc([N+](=O)[O-])c2cccnc2c1O (configuration not stated)	-29	0	-5%	-90*	-93*
C[C@H]1C[C@H](O)c2ccsc2S1(=O)=O	-1	.	.	.	.
